Sampled rows, rich in hits. Any-hit rate of the full collection: about 1.5%.
TLR4 MyD88 comp: blocks binding of human TLR4 to MyD88; O00206+Q99836; HeLa CL3-4 TLR4/MyD88 BLA complementation, FRET ratio; inhibition, % at 8.4 µM; 200,000 tested, 0.18% active; in the data active = inhibition above about 25%
TLR9-MyD88 block: TLR9-MyD88 interaction inhibition | Q9NR96+Q99836 | CHO BLA complementation TLR9-MyD88, CCF4 FRET ratio | inhibition, % at 4.98 µM | 340,000 tested, 0.21% active | AID 504734;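 active = inhibition above the mean over all tested compounds plus 3 SD, cut at about 21% in these data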
Myeloid diff 2: promotes myeloid progenitor differentiation; AID 624256; ER-HoxA9 myeloid progenitors, lysozyme-GFP differentiation, flow cytometry; 360,000 tested, 1% active; calls only at 10 µM;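 active = normalized GFP-positive differentiation at or above the plate's own cutoff, the solvent-only control mean plus 3 SD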;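 note: cells exposed to compound for four days before flow analysis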
NOD2 RIPK2 PPI: inhibitors of human NOD2-RIPK2 interaction; O43353; CHO BLA complementation NOD2-RIPK2, CCF4 ratio; inhibition, % at 4.98 µM; 360,000 tested, 0.38% active; in the data active = inhibition above about 21%
Target sequence (O43353 whole entry, looked up): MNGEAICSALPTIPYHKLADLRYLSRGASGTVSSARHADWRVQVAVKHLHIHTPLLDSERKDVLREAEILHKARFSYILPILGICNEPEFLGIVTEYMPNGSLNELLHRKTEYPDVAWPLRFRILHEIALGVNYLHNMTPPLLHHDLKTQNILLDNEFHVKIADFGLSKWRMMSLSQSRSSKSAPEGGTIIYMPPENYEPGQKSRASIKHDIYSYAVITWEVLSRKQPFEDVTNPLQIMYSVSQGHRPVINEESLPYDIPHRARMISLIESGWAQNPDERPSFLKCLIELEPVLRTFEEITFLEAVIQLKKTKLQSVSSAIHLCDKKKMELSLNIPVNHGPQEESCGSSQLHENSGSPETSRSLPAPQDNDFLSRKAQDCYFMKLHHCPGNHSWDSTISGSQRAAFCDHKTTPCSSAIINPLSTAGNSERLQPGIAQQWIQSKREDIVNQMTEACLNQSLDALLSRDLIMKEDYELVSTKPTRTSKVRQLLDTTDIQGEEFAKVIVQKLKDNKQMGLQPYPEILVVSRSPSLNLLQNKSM
Myeloid diff: myeloid differentiation induction. shares compounds with Myeloid diff 2. calls only. 2,300 tested, 2% active. ER-HoxA9 myeloid progenitors, GFP/Mac1 double-positive flow;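 active = share of green or green-and-red cells above 9 and 9% in run 1 or 4 and 3% in run 2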
GFP autofluor: counter-screen for myeloid differentiation promoters: compound fluorescence | fluorescence response, % (no concentration beside the values) | ER-HoxA9 myeloid progenitors, no estrogen, GFP autofluorescence flow cytometry; vehicle wells 0%, positive control 100% | shares compounds with Myeloid diff 2 | 2,300 tested, 7.4% active;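 active = over 5% cells positive for green fluorescent reporter, or over 2% positive for both it and APC stain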
Of the large screens only hits and unclear results are named; the others gave an inactive call (follow-up assays come after a bar, where shown).

CC(=O)Oc1ccccc1Cn1c(C)c(C(=O)NCCC#N)sc1=O	none (no result: TLR4 MyD88 comp, TLR9-MyD88 block)
FC(F)c1nnc2ccc(Cl)nn12	none
COc1cccc(C(=O)COC(=O)C(C)N2C(=O)c3ccccc3C2=O)c1 (stereo not given)	none | Myeloid diff inactive | GFP autofluor inactive
O=C(CSc1nc(=O)n(CCCN2CCOCC2)c2c1CCCC2)Nc1cccc(Cl)c1	none (no result: TLR4 MyD88 comp)
O=C(CN1CCCCC1)Nc1nnc(-c2ccccc2)s1	none
COCCNC(=O)C1(C)CCCN(CCOc2ccc(Cl)cc2)C1 (stereo not given)	none (no result: TLR4 MyD88 comp, TLR9-MyD88 block)
O=C(NCCc1ccccc1)C1CCCN1C(=O)Nc1ccc(F)cc1 (stereo not given)	Myeloid diff 2 active | Myeloid diff inactive | GFP autofluor inactive
O=C(O)c1ccc(CSc2n[nH]c(-c3ccco3)n2)cc1	none
Cc1cc2oc(C(=O)Nc3c(C)n(C)n(-c4ccccc4)c3=O)c(C)c2cc1C	none | Myeloid diff inactive | GFP autofluor inactive
CCc1nn(CC(=O)NCCCN(Cc2ccccc2)C(C)C)c(=O)c2cc3sccc3n12	Myeloid diff 2 active | Myeloid diff inactive | GFP autofluor inactive
O=C1OCCC1=COCCCCCCOC=C1CCOC1=O	none (no result: TLR4 MyD88 comp)
CCCc1nnc(NC(=O)CCC(=O)N2CCN(c3ccccc3)CC2)s1	none (no result: TLR4 MyD88 comp) | Myeloid diff inactive | GFP autofluor inactive
N#C/C(=C\c1ccc(-c2ccc([N+](=O)[O-])cc2)o1)C(=O)Nc1nc(-c2cccs2)cs1	Myeloid diff 2 active (no result: TLR4 MyD88 comp) | Myeloid diff inactive | GFP autofluor inactive
COc1ccc(Br)cc1CN(C)C(=O)C1=CC=CN2CCS(=O)(=O)N=C12	none (no result: TLR4 MyD88 comp) | Myeloid diff inactive | GFP autofluor inactive
O=C(CN(Cc1ccc(Br)cc1)S(=O)(=O)c1ccccc1)NCc1cccnc1	none (no result: TLR4 MyD88 comp)
CN(Cc1ccc(Cl)c(Cl)c1)C(=O)C1=CC=CN2CCS(=O)(=O)N=C12	Myeloid diff 2 active (no result: TLR4 MyD88 comp) | Myeloid diff active | GFP autofluor inactive
Cc1cccc(-n2ncc3c(NCc4ccco4)ncnc32)c1	Myeloid diff 2 active | Myeloid diff inactive | GFP autofluor inactive
CC1(C(=O)NS(=O)(=O)c2cccc(F)c2)CCN1C(=O)CCc1ccccc1 (stereo not given)	none (no result: TLR4 MyD88 comp, TLR9-MyD88 block)
COc1ccc(CCn2c(C)cc(C(=O)CN3C(=O)C(=O)N(Cc4ccco4)C3=O)c2C)cc1	Myeloid diff 2 active (no result: TLR4 MyD88 comp) | Myeloid diff inactive | GFP autofluor inactive
COc1cccc(C(=O)NCc2nnc(SCC(=O)Nc3nccs3)n2-c2cccc(C)c2)c1	none
COc1ccccc1-c1nn(-c2ccccc2)cc1C(=O)N1CCN(C(=O)c2ccco2)CC1	none (no result: TLR4 MyD88 comp) | Myeloid diff inactive | GFP autofluor inactive
COc1ccccc1CCn1cnc(-c2ccc(OC)c(OC)c2)c1C(C)C	none (no result: TLR4 MyD88 comp, TLR9-MyD88 block) | Myeloid diff inactive | GFP autofluor inactive
COC(=O)c1ccccc1NC(=O)c1nc2nc(C)cc(C)n2n1	none | Myeloid diff inactive | GFP autofluor inactive
COc1ccccc1Cc1c(C(C)(C)C)nc2c3ccccc3ccn12	Myeloid diff 2 active (no result: TLR4 MyD88 comp, TLR9-MyD88 block) | Myeloid diff inactive | GFP autofluor inactive
O=C(c1ccc(CNS(=O)(=O)c2ccc(F)cc2)cc1)N1CCCCCC1	none (no result: TLR4 MyD88 comp)
CC(C)C1O/C(=N/C(=O)Nc2ccc(Cl)c(Cl)c2)NC1=O (stereo not given)	none | Myeloid diff inactive | GFP autofluor inactive
COc1ccc(CN2C(=O)C(CC(=O)NC3CCCC3)CC(C(=O)N3CCOCC3)=C2C)cc1 (stereo not given)	none (no result: TLR4 MyD88 comp, TLR9-MyD88 block)
CNc1ccc([N+](=O)[O-])cc1-c1nc2ccccc2[nH]c1=O	Myeloid diff 2 active (no result: TLR4 MyD88 comp) | Myeloid diff inactive | GFP autofluor inactive
CCCCCCCCN1C(=O)[C@H](CC(=O)NCCCOCCCC)C[C@@]2(C(=O)OCC)CCCC=C12	none (no result: TLR4 MyD88 comp, TLR9-MyD88 block)
O=C(CN1CCCCC1)Nc1nnc(-c2ccc([N+](=O)[O-])cc2)s1	none | Myeloid diff inactive | GFP autofluor inactive
O=C(CCc1nc2ccccc2c(=O)[nH]1)OCC(=O)N1CCc2ccccc21	none
Cc1ccc(C2(C)NC(=O)N(CC(=O)Nc3cc(S(=O)(=O)N4CCCCC4)ccc3OC(C)C)C2=O)cc1 (stereo not given)	Myeloid diff 2 active (no result: TLR4 MyD88 comp) | Myeloid diff inactive | GFP autofluor inactive
CCCC(=O)N1CCCC1(C)C(=O)Nc1cc(OC)c(OC)c(OC)c1 (stereo not given)	none (no result: TLR4 MyD88 comp, TLR9-MyD88 block)
Cc1c(N/N=C(\C#N)C(=O)c2ccccc2)c(=O)n(-c2ccccc2)n1C	none | Myeloid diff inactive | GFP autofluor 6.9
O=C(Nc1ccccc1F)c1ccc([N+](=O)[O-])s1	Myeloid diff 2 active | Myeloid diff inactive | GFP autofluor inactive
O=C(Nc1ccncc1)C1(c2ccccc2)CCCC1	none
Brc1ccc(-c2csc3[n+]2CCCCC3)cc1	Myeloid diff 2 active | Myeloid diff active | GFP autofluor inactive
Cc1cc(C)nc(SCc2ccc(C(=O)N/N=C/c3ccccc3C(=O)O)cc2)n1	none
CCN1C(=O)C(O)(C2COC(C)(C)CC2=O)c2cc(Br)ccc21 (stereo not given)	none | Myeloid diff inactive | GFP autofluor 12
CCC(=O)NC(=S)Nc1ccc(NC(=O)c2cccc([N+](=O)[O-])c2C)cc1	none
O=C1Nc2ccccc2Nc2ccc([N+](=O)[O-])cc21	none (no result: TLR4 MyD88 comp)
CSc1nc(N)nc(SCC(=O)Nc2ccc(Cl)cc2)c1C#N	none | Myeloid diff inactive | GFP autofluor inactive
Cc1cc(C(=O)OCC(N)=O)c(C)n1-c1ccccc1	none
OC(c1cccc(Cl)c1)c1ncc(-c2ccccc2Cl)[nH]1 (stereo not given)	none (no result: TLR4 MyD88 comp, TLR9-MyD88 block)
O=C(CCCSc1nc2ccccc2[nH]1)NCc1ccccc1	none
CCCc1cc(=O)[nH]c(SCC(=O)Nc2ccccc2C#N)n1	none | Myeloid diff inactive | GFP autofluor inactive
CCOC(=O)c1c(C)c(C(=O)NCc2ccco2)c(C)n1C	none
CC1(C(=O)NS(=O)(=O)C2CC2)CCCN(C(=O)c2c(F)cccc2F)C1 (stereo not given)	none (no result: TLR4 MyD88 comp, TLR9-MyD88 block)
CCCCOc1ccc(C(O)(CCC)CCN2CCOCC2)cc1 (stereo not given)	none | Myeloid diff inactive | GFP autofluor inactive
CN1/C(=C\C(=O)c2cccnc2)C(C)(C)c2ccccc21	none
COc1ccc(NC(=O)c2cc(-c3sc(NC(=O)c4ccccc4)nc3C)n(-c3ccc(Br)cc3)n2)cc1	none (no result: TLR4 MyD88 comp, TLR9-MyD88 block)
Cc1ccc(S(=O)(=O)/N=C(\N)Nc2nc(C)c3cc(C)c(C)cc3n2)cc1	none | Myeloid diff inactive | GFP autofluor inactive
Cc1nc(SCC(=O)c2cc(C)n(C3CC3)c2C)c2ccccc2n1	none (no result: TLR4 MyD88 comp)
O=C(NCc1ccccc1)C(c1ccc(C(F)(F)F)cc1)N1CCN(CCN2CCOCC2)CC1 (stereo not given)	none (no result: TLR4 MyD88 comp, TLR9-MyD88 block) | Myeloid diff inactive | GFP autofluor inactive
CSc1cccc(NC(=O)CN2C(=O)c3ccccc3S2(=O)=O)c1	none | Myeloid diff inactive | GFP autofluor inactive
COC(=O)CSc1nnc(CNc2ccc(OC)cc2)n1C	Myeloid diff 2 active | Myeloid diff inactive | GFP autofluor inactive
COc1nc(C)ccc1-c1noc(-c2ccccn2)n1	none | Myeloid diff inactive | GFP autofluor inactive

High-throughput results (PubChem)
